The values that follow come from PubChem BioAssay AID624405 (Broad Institute, 2012).

The campaign covered roughly 1,900 compounds. About 250 (13%) were called active. Inconclusive results (about 4%) are left out. Only a sample is shown. Entries with a potency or affinity are not part of this list. Values without a mark were called inactive.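 How the source made its calls: active means fitted curve reaches 40% rescue activity at or below the top valid dose, in every test run; inconclusive means test runs disagree, some active and some inactive; inactive means every run misses the threshold or moves the wrong way.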

A short description of the assay: rescue of simvastatin-induced ATP loss – cell-based, C2C12 myotubes, ATP luminescence, cherry pick, dose response (AID 624405).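 Further: myotubes are challenged with simvastatin at 10 µM to lower ATP.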 The conditions noted are these: 48 h, scaled: DMSO wells 0, geranylgeraniol wells 100; series mostly up to 19.5 µM; rescue activity (ATP increase): at the top concentration.
Regarding `COc1ccccc1CNc1ncnc2c1nnn2Cc1ccccc1`, the “rescue activity (ATP increase)” value is 7.95%.
For `COc1ccc(CNc2ncnc3cc(OC)c(OC)cc23)cc1`, the “rescue activity (ATP increase)” value is -9.96%.
Turning to `CC(c1ccco1)N(C(=O)Nc1ccc(Cl)cc1)c1ccccn1` (stereo unspecified), the “rescue activity (ATP increase)” value was -25.4%.
For `COc1ccccc1-c1nnc(SCC(=O)N2CC(C)CC(C)C2)o1` (stereo unspecified), the “rescue activity (ATP increase)” value was 20%.
With `COc1ccc(-n2nnnc2SCC(=O)N2CCCc3ccccc32)cc1OC`, the “rescue activity (ATP increase)” value was 29%.
For the compound `CNC[C@@H]1Oc2ccc(NC(=O)Nc3ccc(C(F)(F)F)cc3)cc2CC(=O)N([C@@H](C)CO)C[C@@H]1C`, the “rescue activity (ATP increase)” value is -3.3%.
With `CCOc1cc(CNCc2ccncc2)cc(Br)c1OCc1ccccc1F`, the “rescue activity (ATP increase)” value is -28%.
To `COc1ccc2c(c1)c(C(=O)OCCN(C)C)c(C)n2C` belongs 37.3%; to `O=C(COc1ccccc1)Nc1ccc(S(=O)(=O)N2CCCC2)cc1`, -27.4%; to `Cc1c(C(=O)N2CCOCC2)oc2ccc(S(=O)(=O)N3CCCC3)cc12`, 1.94%.
Take `C[C@H]1CCCCO[C@@H](CN(C)C(=O)Nc2cccc3ccccc23)[C@@H](C)CN([C@@H](C)CO)C(=O)c2cc(NS(=O)(=O)c3ccc(Cl)cc3)ccc2O1`: the “rescue activity (ATP increase)” value is 27.8%.
Turning to `C[C@@H]1CN([C@H](C)CO)C(=O)c2cc(C3=CCCCC3)cnc2O[C@@H]1CN(C)Cc1ccccc1F`, the “rescue activity (ATP increase)” value is 9.58%.
Regarding `Cc1noc(C)c1NC(=O)Nc1ccc2c(c1)C(=O)N([C@@H](C)CO)C[C@@H](C)[C@H](CN(C)S(=O)(=O)c1c(C)noc1C)OCCCC[C@@H](C)O2`, the “rescue activity (ATP increase)” value is -8.13%.
In the case of `Nc1nnnn1NCc1cccc(OCc2ccccc2)c1`, the “rescue activity (ATP increase)” value was 45.5%.
`COc1cc(CCC(=O)OCc2nnc(-c3ccccc3)o2)cc(OC)c1OC`: the “rescue activity (ATP increase)” value is 71.2%.
With `Cc1ccc(N2C(N)=NC(N)=NC2(C)C)c(C)c1`, the “rescue activity (ATP increase)” value is -3.46%.
With `CCOC(=O)N1CCN(C(=O)c2ccc3c(=O)n(CCc4ccccc4)c(=O)[nH]c3c2)CC1`, the “rescue activity (ATP increase)” value is 3.38%.
For `CN1C(=O)c2cc(NS(=O)(=O)c3ccc(Cl)cc3)ccc2OC[C@@H]2O[C@@H](CC(=O)N3CCc4ccccc4C3)CC[C@H]21`, the “rescue activity (ATP increase)” value was 24.8%.
For `COc1cccc(C(=O)CN2C3=NCCCN3c3ccccc32)c1`, the “rescue activity (ATP increase)” value was -55.7%.
Regarding `CCCCN1C(=O)NC(NC(C)=O)(C(F)(F)F)C1=O` (stereo unspecified), the “rescue activity (ATP increase)” value was 20.1%.
As for `Cc1cccc(N=c2oc3cc(O)ccc3cc2C(N)=O)c1`, the figure is 0.245%; as for `O=c1c2ccccc2n(Cc2ccc(F)cc2)c(=O)n1C1CCCC1`, -1.96%; as for `O=C(Cn1ncc2c3ccccc3n(Cc3cccc(Cl)c3)c2c1=O)NCC1CCCO1` (stereo unspecified), 21.1%.
Turning to `N#Cc1cc(-c2ccccc2)nnc1Sc1ccc(Cl)cc1`, the “rescue activity (ATP increase)” value was -22%.
As for `COc1ccc(CN(Cc2cccn2C)C(=O)c2cc3cc(OC)ccc3[nH]2)cc1`, the “rescue activity (ATP increase)” value is 11.4%.
In the case of `Cn1c(-c2ccc(F)cc2)cnc1NCc1ccc(F)cc1`, the “rescue activity (ATP increase)” value is -41.3%.
Turning to `COc1cc(NC(=O)c2cccs2)c(C(=O)OCC(=O)NCc2ccco2)cc1OC`, the “rescue activity (ATP increase)” value is -6.19%.
For the compound `Cc1ccc(CNC(=O)CNS(=O)(=O)c2cccc3nsnc23)cc1`, the “rescue activity (ATP increase)” value is -8.33%.
For the compound `COc1ccc(S(=O)(=O)Nc2ccc3c(c2)C(=O)N([C@H](C)CO)C[C@@H](C)[C@H](CN(C)S(=O)(=O)c2ccc(F)cc2)OCCCC[C@H](C)O3)cc1`, the “rescue activity (ATP increase)” value was 11.2%.
As for `CNC[C@@H]1Oc2ccc(NS(=O)(=O)c3c(C)noc3C)cc2C(=O)N([C@@H](C)CO)C[C@@H]1C`, the figure is 26.8%.
As to `Cc1nc(CSc2ccc(Cl)cc2)cc(N2CC(C)OC(C)C2)n1` (stereo unspecified), the “rescue activity (ATP increase)” value was -17.7%.
In the case of `CC1CC(C)CN(CCCNC(=O)c2ccc3c(c2)NC(=O)C(N2CCCCC2)S3)C1` (stereo unspecified), the “rescue activity (ATP increase)” value was -22.8%.
Take `Cc1ccc(NC(=O)c2cc(-c3cccs3)on2)cc1`: the “rescue activity (ATP increase)” value is -5.35%.
With `O=C(Nc1cc(Br)ccc1O)c1cc(-c2cccs2)on1`, the “rescue activity (ATP increase)” value is -16.9%.
Consider `CC(=O)c1cccc(NC(=O)c2cc(-c3cccs3)on2)c1`, for which the “rescue activity (ATP increase)” value was 39.1%.
For `O=C(Nc1cccc(C(F)(F)F)c1)c1cc(-c2cccs2)on1`, the “rescue activity (ATP increase)” value is -19.6%.
With `CCN(CCCNC(=O)C1CCC(=O)N1C(C)C)c1cccc(C)c1` (stereo unspecified), the “rescue activity (ATP increase)” value was 26.9%.
To `Cc1noc(C)c1S(=O)(=O)Nc1ccc2c(c1)C(=O)N([C@@H](C)CO)C[C@H](C)[C@H](CN(C)Cc1ccc3c(c1)OCO3)O2` belongs -0.012%; to `O=C(Nc1ccccc1)Oc1cccc2cccnc12`, -6.01%.
`COc1ccc(S(=O)(=O)Nc2ccccc2C(=O)NC(C)(C)C)cc1OC`: the “rescue activity (ATP increase)” value was 33.8%.
To `COc1ccccc1NS(=O)(=O)c1cccc(NC(=O)c2ccc3ccccc3n2)c1` belongs 4.04%; to `C#CCOC(=O)c1ccccc1C(=O)N(CC)CC`, -18.7%.
On to `O=C(CCN1CCc2ccccc21)c1ccc2c(c1)OCCO2`, for which the “rescue activity (ATP increase)” value was -0.935% [at 10 µM].
Take `COc1ccc(C2CC(=O)Oc3c(C(CCN4CCCCC4)c4ccc(N(C)C)cc4)c(OC)cc(OC)c32)cc1` (stereo unspecified): the “rescue activity (ATP increase)” value was -41.5%.
To `O=C(Nc1cnn(Cc2ccccc2)c1)c1cc2nc(-c3ccco3)cc(C(F)(F)F)n2n1` belongs -13.4%; to `COc1ccc(S(=O)(=O)Nc2cccc3c2O[C@H](CN(C)CC2CCCCC2)[C@H](C)CN([C@H](C)CO)C3=O)cc1`, -8.94%; to `Cc1cc(NC(=O)COC(=O)C2CCN(S(=O)(=O)c3c(Cl)cccc3Cl)CC2)no1`, 26.2%.
For the compound `N#Cc1ccc(-c2nnnn2-c2ccc3c(c2)OCO3)cc1`, the “rescue activity (ATP increase)” value is 6.82%.
On to `COC(=O)c1ccccc1NC(=O)c1ccccc1OC`, for which the “rescue activity (ATP increase)” value was -9.52%.
To `COc1ccccc1N(CC(=O)Nc1ccc2c(c1)OCCO2)S(C)(=O)=O` belongs 5.49%; to `Cc1noc(C)c1S(=O)(=O)N1CCC(C(=O)N2CCN(c3ccccc3Cl)CC2)CC1`, 7.83%; to `C[C@@H]1CCCCO[C@H](CN(C)CC2CCCCC2)[C@@H](C)CN([C@H](C)CO)C(=O)c2cc(NC(=O)CCCN(C)C)ccc2O1`, 2.27%.
In the case of `C[C@@H]1CN([C@@H](C)CO)C(=O)c2cc(C3=CCCCC3)cnc2O[C@@H]1CN(C)C(=O)C1CCOCC1`, the “rescue activity (ATP increase)” value was 16.4%.
With `O=C(COC(=O)CNC(=O)c1ccc(Br)o1)Nc1ccc2c(c1)OCCO2`, the “rescue activity (ATP increase)” value is 20.8%.
As for `COc1ccc(C(=O)N2CCN(C(=O)c3cc(OC)c(OC)c(OC)c3)CC2)cc1`, the figure is -13.4%; as for `COc1ccc(C(=O)N2CCc3cc(OC)c(OC)cc3C2)cc1OC`, 14.1%.
Turning to `N#Cc1cc2c(nc1SCC(=O)N1CCCCC1)CCCCC2`, the “rescue activity (ATP increase)” value is 7.11%.
`CC(C)(C)C(=O)Nc1ccccc1N1CCN(C(=O)c2ccc(Cl)cc2)CC1`: the “rescue activity (ATP increase)” value was 47.4%.
Turning to `C[C@H](CO)N1C[C@H](C)[C@@H](CN(C)Cc2ccc(Cl)c(Cl)c2)Oc2ccc(NC(=O)NC3CCCCC3)cc2CC1=O`, the “rescue activity (ATP increase)” value is 17.5%.
Regarding `C[C@H](CO)N1C[C@H](C)[C@@H](CN(C)Cc2ccc(Cl)c(Cl)c2)Oc2ccc(NC(=O)c3ccncc3)cc2CC1=O`, the “rescue activity (ATP increase)” value is 24.4%.
In the case of `C[C@@H]1CN([C@@H](C)CO)C(=O)c2cc(NC(=O)C3CCCCC3)ccc2O[C@@H]1CN(C)Cc1ccc(Cl)c(Cl)c1`, the “rescue activity (ATP increase)” value was -5.83% [at 21 µM].
With `C[C@@H]1CN([C@H](C)CO)C(=O)Cc2cc(NC(=O)Nc3ccc(F)cc3)ccc2O[C@H]1CN(C)Cc1ccc(Cl)c(Cl)c1`, the “rescue activity (ATP increase)” value is 21.5% [at 21 µM].
Regarding `C[C@@H]1CN([C@H](C)CO)C(=O)c2cc(NC(=O)C3CCCCC3)ccc2O[C@H]1CN(C)Cc1ccc(Cl)c(Cl)c1`, the “rescue activity (ATP increase)” value was -1.86% [at 21 µM].
As for `C[C@H]1CN([C@@H](C)CO)C(=O)Cc2cc(NC(=O)Cc3cn(C)c4ccccc34)ccc2O[C@@H]1CN(C)Cc1ccc(Cl)c(Cl)c1`, the “rescue activity (ATP increase)” value is 28.9%.
In the case of `C[C@@H]1CN([C@@H](C)CO)C(=O)Cc2cc(NC(=O)C3CCCCC3)ccc2O[C@H]1CN(C)Cc1ccc(-c2ccccc2)cc1`, the “rescue activity (ATP increase)” value was 38.7%.
Turning to `C[C@@H]1CN([C@H](C)CO)C(=O)Cc2cc(NC(=O)Cc3cn(C)c4ccccc34)ccc2O[C@@H]1CN(C)Cc1ccc(Cl)c(Cl)c1`, the “rescue activity (ATP increase)” value is 28.1%.
To `COc1ccc(S(=O)(=O)Nc2ccc3c(c2)C(=O)N([C@@H](C)CO)C[C@H](C)[C@@H](CN(C)S(=O)(=O)c2ccc(F)cc2)OCCCC[C@@H](C)O3)cc1` belongs 17.1%.
On to `C[C@@H]1CCCCO[C@H](CN(C)C(=O)Nc2cccc3ccccc23)[C@H](C)CN([C@@H](C)CO)C(=O)c2cc(NC(=O)Nc3ccc4c(c3)OCO4)ccc2O1`, for which the “rescue activity (ATP increase)” value is 16.8%.
`COc1cccc(S(=O)(=O)N(C)C[C@@H]2Oc3ncc(C#CCC(C)C)cc3C(=O)N([C@@H](C)CO)C[C@H]2C)c1`: the “rescue activity (ATP increase)” value was 4.75%.
Turning to `CC(=O)Nc1cc(-c2nn(C)c(=O)c3ccccc23)ccc1N1CCOCC1`, the “rescue activity (ATP increase)” value is 33.7%.
For `C[C@@H]1CCCCO[C@H](CN(C)C(=O)C2CCCCC2)[C@H](C)CN([C@H](C)CO)C(=O)c2cc(NS(=O)(=O)c3ccccc3)ccc2O1`, the “rescue activity (ATP increase)” value was 26.7%.
Take `COc1ccc(CC(=O)Nc2ccc(-c3cn4ccccc4n3)cc2)cc1`: the “rescue activity (ATP increase)” value was -1.98%.
As for `C[C@@H]1CN([C@@H](C)CO)C(=O)Cc2cc(NC(=O)C3CCCCC3)ccc2O[C@H]1CN(C)Cc1ccc(Oc2ccccc2)cc1`, the figure is 17.8%; as for `C[C@@H]1CN([C@@H](C)CO)C(=O)Cc2cc(NC(=O)C3CC3)ccc2O[C@H]1CN(C)Cc1ccc(Oc2ccccc2)cc1`, 26.8%; as for `CCCCNc1ncnc2c1cnn2Cc1ccc(Cl)cc1`, -49%.
To `COCCCn1c(SCC(=O)NCc2ccco2)nc2sc3c(c2c1=O)CCC3` belongs 29.6%; to `O=C(CCn1c(SCC(=O)NCc2ccco2)nc2ccccc2c1=O)NCCc1ccccc1`, 38.7%; to `COc1ccc(OCC(=O)Nc2nnc(S(=O)(=O)N3CCCCCC3)s2)cc1`, -8.53%.
In the case of `Cc1cnc(C(=O)Nc2nccs2)cn1`, the “rescue activity (ATP increase)” value is -34%.
Take `CCN(CC)S(=O)(=O)c1cccc(-c2nnc(SCC(=O)NCCC3=CCCCC3)n2N)c1`: the “rescue activity (ATP increase)” value is 5.05%.
Regarding `CCN(C(C)=O)c1cccc2ccccc12`, the “rescue activity (ATP increase)” value is -3.21%.
Take `CC1CCCN(S(=O)(=O)c2ccc(NC(=O)C3CCN(C(=O)c4ccco4)CC3)cc2)C1` (stereo unspecified): the “rescue activity (ATP increase)” value was 10.1%.
As for `CCC(C)NS(=O)(=O)c1ccc(NC(=O)C2CCN(C(=O)c3ccco3)CC2)cc1` (stereo unspecified), the figure is -1.8%.
Take `CC1CCN(S(=O)(=O)c2ccc(NC(=O)c3ccco3)cc2)CC1`: the “rescue activity (ATP increase)” value is 3.41%.
With `CCC1CCCCN1S(=O)(=O)c1ccc(NC(=O)C2CCN(C(=O)c3ccco3)CC2)cc1` (stereo unspecified), the “rescue activity (ATP increase)” value is -13.4%.
Consider `C[C@@H]1CCCCO[C@@H](CN(C)C(=O)Nc2cccc3ccccc23)[C@H](C)CN([C@H](C)CO)C(=O)c2cc(NC(=O)c3ccncc3)ccc2O1`, for which the “rescue activity (ATP increase)” value was 32.2%.
